PubChem BioAssay (NCI)
The panel holds about 79,000 compounds, 15% with a hit somewhere; the sample as a whole holds those more often. A number with no mark means an inactive call. No stated cut-off is given here; in the data, active means growth inhibition above about 70%; inactive means the rest.

experiment: NCI Yeast Anticancer Drug Screen. Data for the rad50 strain (AID 155);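 further: 0% = growth of vehicle-only cultures of the same strain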; details: S. cerevisiae rad50 strain growth inhibition; at 50.0 µM; hits give high values
Method in brief: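 Readout: growth inhibition relative to vehicle-treated cultures. Compound exposure was carried out in a genetically defined yeast strain deficient in DNA damage repair.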

With `COc1ccc(C2OC3=C(Nc4ccc(Cl)cc4N3)C2=O)c(OC)c1` (configuration not stated) as the compound, how does the growth inhibition read?
The growth inhibition was -9.1%.

For `Nc1nc(-c2ccccc2)ns1`, which growth inhibition is on record?
Its growth inhibition is 4.9%.

With `O=C(O)CN1CCN(CC(=O)O)CCN(CC(=O)O)CCN(CC(=O)O)CC1` as the compound, how does the growth inhibition read?
The growth inhibition was -7.95%.

With `COC(=O)CCC(=O)CC(=O)C(=O)Nc1ccc(F)cc1` as the compound, how does the growth inhibition read?
The growth inhibition was 3.2%.

With `c1ccc(-c2nc(-c3ccccn3)cc3ccccc23)cc1` as the compound, how does the growth inhibition read?
The growth inhibition was -2.05%.

For `CC12CCC(C(Br)C1=O)C2(C)CBr` (configuration not stated), which growth inhibition is on record?
Its growth inhibition is -9.8%.

With `CN1CCC(OC(=O)C(O)C2CCCCC2)CC1` (configuration not stated) as the compound, how does the growth inhibition read?
The growth inhibition was 23.5%.

With `CCCCCCCCCCCCOP(=O)(O)OP(=O)(O)OCC1OC(n2ccc(N)nc2=O)CC1O` (configuration not stated) as the compound, how does the growth inhibition read?
Its growth inhibition is 27.9%.

For `COc1ccc2c(c1OC)Oc1c(OC)ccc3c1C(C2)N(C)C[C@@H]3O` (some centres not stated), which growth inhibition is on record?
Its growth inhibition is 10.1%.

Which growth inhibition does the source give for `CC(=O)c1c(-c2ccccc2)noc1C` here?
The growth inhibition was 7.35%.

With `CCN(CC)CCCC(C)Nc1cc(C)c2nc(C)cc(C)c2c1C` (configuration not stated) as the compound, how does the growth inhibition read?
Its growth inhibition is -22.1%.

With `CC(=O)ONc1nc(C)c(CCC2OCCO2)c(SC(=N)N)n1` as the compound, how does the growth inhibition read?
Its growth inhibition is 28.9%.

For `O=C(NCC(F)(F)C(F)(F)C(F)(F)C(F)(F)C(F)(F)C(F)(F)C(F)(F)F)Oc1ccccc1`, which growth inhibition is on record?
Its growth inhibition is 39.2%.

For `CC(=O)C1(C)SC(N(c2ccccc2)c2ccccc2)=NC1=O` (configuration not stated), which growth inhibition is on record?
The growth inhibition was -1.2%.

Which growth inhibition does the source give for `O=c1cc(O)n2ncnc2[nH]1` here?
The growth inhibition was -4.3%.

Which growth inhibition does the source give for `Cc1ccc(C)c(NC(=O)C(=O)C(C2C(C)CC(=O)C2CC(=O)O)[N+](=O)[O-])c1` (configuration not stated) here?
The growth inhibition was 7.05%.

For `COc1cc(CCC(C)=O)ccc1OC(=O)c1c(-c2c(F)cccc2Cl)noc1C`, which growth inhibition is on record?
The growth inhibition was 1.85%.
